MCF10A rereplic: DNA re-replication induction in MCF 10a cells | hit rate 2.9% among 350,000 | Potency, µM (series often up to 46.1 µM), for inactives: at the top dose activity, positive = re-replication, hits mostly activators | MCF 10A DNA re-replication, Hoechst nuclear intensity, 48 h; also: potency is read from the fitted curve at half-maximal effect; % of control where 0% means no effect; nearly all actives have a fitted effect of over 50% in size
uPA surface inh: inhibitors of cell surface uPA generation; cell surface uPA generation assay, qHTS; Potency, µM (top dose mostly 38.3 µM), inactives show at the top dose activity change, negative = inhibition, hits mostly inhibitors; hit rate 0.31% among 330,000; active = well fitted inhibition curve with a large enough effect; inconclusive = small, poorly fitted or top-dose-only effect; inactive = no such curve, though single readings can be large or run the other way; tested in mouse RAW 264.7 cells; also: potency is read from the fitted curve at half-maximal effect; % is scaled to controls: 0 for no effect and ±100 for the full control effect; nearly all actives have a fitted effect of over 55% in size
SW480 rereplic: DNA re-replication induction in SW480 cells | Potency, µM (highest dose often 46.1 µM), inactives show top-dose re-replication activation, most hits filed as activators | AID 624297 | hit rate 1.8% among 340,000 | SW480 DNA re-replication, Hoechst DNA content imaging, 48 h; also: potency is read from the fitted curve at half-maximal effect; % of control where 0% means no effect; nearly all actives have a fitted effect of over 55% in size
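250 cells/well; 23 nL cpd via pin tool; 48 hr, 37 C, 5% CO2; Hoechst 40 min; imager read of total nuclear intensity, ex 405/em 500-530 nm.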
Giardia killer: Giardia lamblia killing | Giardia lamblia trophozoite viability | AID 540267 | hit rate 0.15% among 340,000 | activity change, % at 7.66 µM, hits read low; in the data active = activity change below about -80%; inconclusive = between about -30% and that limit;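 also: parasites exposed to compound for two days anaerobically before the ATP read; % is scaled to controls: 0 for no effect and ±100 for the full control effect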
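Giardia trophozoites, 100 cells per well, were exposed to compounds for 48 hrs at 37 deg C under anaerobic conditions; viability was then read as ATP content by bioluminescence after 15-30 min at room temperature.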
Starred values were filed as active, the others as inactive; ? = inconclusive; nt = no result given; [ ] = another dose, or the depositor's remark. A selection: hits, their analogues and other compounds. The true share with any hit is near 4.3%. Unless noted, calls follow the shape of the dose curve; as a rule, active = well fitted activation curve with a large enough effect; inconclusive = small, poorly fitted or top-dose-only effect; inactive = no such curve, though single readings can be large or run the other way.

SMILES | MCF10A rereplic | uPA surface inh | SW480 rereplic | Giardia killer
Cc1ccc(Cn2c(=S)[nH]c3ccc(N4CCOCC4)cc3c2=O)o1 | ? | -14% | 23µM* | -2
O=S(=O)(c1cccc(Br)c1)N1CCN(c2nc(-c3cccs3)nc3ccccc23)CC1 | nt | nt | nt | -10
Cc1cc(N)c2ccccc2[n+]1CCCCCCCCCC[n+]1c(C)cc(N)c2ccccc21 | 3%[20.6 µM] | nt | -9%[20.6 µM] | nt
CCCCCCCCCCCCCCNCCO | 12% | nt | -3% | nt
Cc1ccc(NC(=O)/C(C#N)=C(\N)C(Cl)(Cl)Cl)nc1 | 18µM* | nt | 8% | 0
Cc1ccc(S(=O)(=O)N2CCC(C(=O)Nc3ccccc3N3CCCC3)CC2)cc1C | 18% | 0% | 0% | 7
COc1ccc2cc(C(=O)/C=C/c3cc(OC)c(OC)c(OC)c3)ccc2c1 | 13µM* | -7% | 21µM* | -18
Oc1c(CN2CCCCC2)cc(Br)c2cccnc12 | 23µM* | ? | ? | 7
O=C1C=C(NCc2ccc(Cl)cc2Cl)C2(CCCCC2)O1 | 9.2µM* | -17% | ? | 28
Cc1noc(C)c1C(=O)N1CCCC(C(=O)c2cccc(C(F)(F)F)c2)C1 (centres undefined) | -2% | -2% | 5.8µM* | 8
O=C(CCS(=O)(=O)c1ccc(F)cc1)Nc1nnc(-c2cccs2)o1 | ? | 10µM* | ? | -2
O=C1C(Cl)=C(N2CCCC2)C(=O)N1c1ccc(F)cc1 | -1% | -2% | -9% | 20
COc1ccc(-c2cc(-c3ccccc3)c(C#N)c(S(C)(=O)=O)n2)cc1 | ? | -7% | ? | 20
COc1ccc(O)c(CN2CCN(CCCc3ccccc3)C(CCO)C2)c1 (centres undefined) | 0.23µM* | ? | -6% | -9
O/N=C1/CCc2cccc3cccc1c23 | -2% | 8% | -7% | 31
NC(=S)NN=Cc1nccc2ccccc12 | ? | -18% | 2.9µM* | -28
CCOc1cc2c(cc1O)CCC1C2CCC2(C)C(O)CCC12 (centres undefined) | 1.2µM* | -9% | ? | -14
O=C(CCl)N(Cc1ccccc1)c1ccccc1 | 16µM* | ? | 5.8µM* | 3
Cc1ccc(C)c(-n2sc3ccc(F)cc3c2=O)c1 | ? | -19% | 18µM* | 10
Cc1ccc(NC(=O)/C=C/c2ccc([N+](=O)[O-])s2)c(C)c1 | 1.6µM* | -11% | 4.6µM* | -17
COC(C[C@@H]1O[C@H]1C(=O)[C@@H](C)OCc1ccccc1)OC | ? | ? | 23µM* | -11
Nc1ncnc2c1ncn2[C@@H]1O[C@H](CNC(=O)[C@@H]2CCCN2S(=O)(=O)c2ccc(F)cc2)[C@@H](O)[C@H]1O | 6% | 10% | -24% | 6
COc1cc(C2CC(=O)Oc3c2c(=O)n(C)c2ccccc32)cc(OC)c1OC (centres undefined) | 6% | 1% | -32% | 12
O=C(Nc1cc(Br)ccc1O)C1CC(c2c(F)cccc2Cl)=NO1 (centres undefined) | ? | 8.9µM* | -25% | -2
CC1CCCN(C(=O)COC(=O)c2ccc(=O)n(Cc3ccccc3)n2)C1 (centres undefined) | 2% | 12% | -5% | -8
SMILES | MCF10A rereplic | uPA surface inh | SW480 rereplic | Giardia killer
COc1cc([C@@H]2c3cc4c(cc3[C@@H](O[C@@H]3O[C@@H]5CO[C@@H](C)O[C@H]5[C@H](O)[C@H]3O)[C@H]3COC(=O)[C@H]23)OCO4)cc(OC)c1O | ? | ? | 2.3µM* | -29
COc1ccc(N2CCN(C(=O)C3CCN(S(=O)(=O)c4ccc5c(c4)oc(=O)n5C)CC3)CC2)cc1 | -1% | 11% | -29% | 5
Cc1ncoc1C(=O)Nc1ncc([N+](=O)[O-])s1 | -1% | -4% | -1% | -87*
CC(C)(C)c1cc(C(=O)N2CCc3ccccc3C2)ccn1 | -7% | 7.9µM* | -12% | -5
COc1ccc(Cc2cnc(N)nc2N)cc1OC | 0% | nt | 1% | nt
O=C(Nc1nnc(Cc2ccc(Cl)cc2)s1)C1CCN(C(=O)c2ccco2)CC1 | nt | nt | nt | -25
O=C(NC1CCN(Cc2ccccc2)CC1)c1cn(-c2ccccc2)nc1-c1cccnc1 | 14% | -4% | -7% | 2
Cc1csc(NC(=O)CSC2=NS(=O)(=O)c3ccccc3N2)n1 | ? | 25% | -1% | 4
Cc1ccc2nc(-c3cccc(NC(=O)c4ccc5c(c4)OCCO5)c3)oc2c1 | 18µM* | -3% | -2% | 4
Cc1c(/C(O)=C2\C(=O)C(=O)N(CCCN(C)C)C2c2ccco2)cnn1-c1ccccc1 (centres undefined) | 0% | -2% | -10% | -3
COc1ccc(-c2oc3ccc(-c4cc(OC)c(OC)c(OC)c4)cc3c2C#Cc2ccccn2)cc1 | ? | 0% | -8% | 7
